Results reported in PubChem BioAssay.
Values joined by “and” are separate entries in the source; they are usually repeats but may differ in a detail not shown here. Identical values can stand only once. Records with an inconclusive call do not appear. Some compounds were tested as several samples or in several runs, with calls that do not always agree. Active and inactive are the calls of the source.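 Rule for the calls, unless noted: active = aptamer binding inhibition above 30%, about 3 SD of noise from non-fluorescent compounds; inactive = inhibition at or below 30%.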

Key:
[1] = yeast TOR pathway RPL19A-GFP modulators, primary screen, cell-based, S. cerevisiae, multiplex flow cytometry (AID 1862; in the data active = percent of DMSO control GFP below about 86%;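 note: lower values mimic rapamycin by blocking the RPL19A rise seen in DMSO cells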); conditions: S. cerevisiae RPL19A-GFP strain, flow cytometry fluorescence, 3 h; at 10 µM; stronger effect = lower value
[2] = modulators of MEP2-GFP levels in yeast, primary screen, S. cerevisiae, multiplex flow cytometry (AID 1867;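 active = GFP response, as percent of the DMSO control, above the screen-wide mean plus 3 SD, about 139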;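 note: median GFP channel fluorescence of barcode-gated MEP2-GFP cells measured by flow cytometry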); conditions: S. cerevisiae MEP2-GFP strain, 3 h, at 10 µM, stronger effect = higher value, 100% means same as DMSO wells
[3] = modulators of CIT2-GFP expression in yeast, primary screen, S. cerevisiae, GFP fusion, multiplex flow cytometry (AID 1870;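 active = percent response above a set limit, the screen-wide mean plus 3 SD, cut at about 130% in these data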;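 note: barcoded CIT2-GFP strain pooled with four other GFP strains with rapamycin as positive control; median GFP fluorescence per well over plate mean of DMSO wells so 100% = DMSO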); conditions: 3 h, at 10 µM, stronger effect = higher value
[4] = modulators of LAP4-GFP expression in yeast, primary screen, S. cerevisiae, multiplex flow cytometry (AID 1873;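 active = GFP signal, as percent of the solvent control, above the screen mean plus 3 SD, about 149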); conditions: 3 h, at 10 µM, stronger effect = higher value
[5] = modulators of AGP1-GFP expression in yeast TOR pathway, primary screen, cell-based, multiplex flow cytometry, S. cerevisiae (AID 1887;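 active = GFP signal above the screen-wide mean plus 3 SD, that is over about 124.5% of the solvent control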;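 note: AGP1-GFP fusion strain of S. cerevisiae within a five-strain barcoded multiplex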); conditions: 3 h, at 10 µM, stronger effect = higher value
[6] = RPL19A-GFP modulators, yeast TOR pathway, confirmation, cell-based, S. cerevisiae, flow cytometry, cherry picks, mother/daughter gates (AID 2270;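 active = GFP response below 50% of the DMSO control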); conditions: S. cerevisiae RPL19A-GFP strain, 3 h, at 10 µM, stronger effect = lower value, 100 = same GFP as DMSO wells
[7] = LAP4-GFP expression modulators in yeast, confirmation, cell-based, cherry picks, flow cytometry, mother/daughter gates (AID 2271;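 active = GFP response above 150% of the DMSO control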;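 note: ratio of sample to DMSO plate mean so 100% equals DMSO level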); conditions: S. cerevisiae LAP4-GFP strain, 3 h, at 10 µM, stronger effect = higher value, 100 means same as DMSO control
[8] = modulators of MEP2-GFP levels in yeast, confirmation, S. cerevisiae, flow cytometry GFP, cherry picks (AID 2272;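 active = GFP response above 150% of the DMSO control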;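 note: ratio of well signal to plate DMSO mean so 100% equals DMSO level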); conditions: S. cerevisiae MEP2-GFP strain, 3 h, at 10 µM, stronger effect = higher value
[9] = modulators of CIT2-GFP expression in yeast, confirmation, S. cerevisiae, GFP fusion, cherry picks, mother/daughter gates (AID 2274;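 active = GFP response above 150% of the DMSO level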); conditions: S. cerevisiae CIT2-GFP strain, flow cytometry, 3 h, at 10 µM, stronger effect = higher value
[10] = inhibitors of CD8+ T cell-vesicle binding, pilot screen, LFA-1/ICAM-1 modulator project, MLPCN validation set, flow cytometry (AID 2523;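 active = response below a set limit, under 55% cells CD8-positive and vesicle-bound, and CD8 cells' 90th-percentile brightness under 279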;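 for vesicle binding response: mean PE anti-B7-1 fluorescence of CD8+ cells relative to row control; 100% = QL9-loaded vesicles with DMSO vehicle in the same plate row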); conditions: 2C mouse CD8+ T cells, at 7 µM, stronger effect = lower value; double positive events: measured here: CD8+/vesicle+ event percentage
[11] = biological target: Integrin beta-1 (Homo sapiens) + Integrin alpha-4 (Homo sapiens) (UniProt P13612+P05556); experiment: inhibition of HUTS-21 binding to VLA-4, pilot screen, VLA-4 allosteric modulator project, U937 cells, HUTS-21 mAb, flow cytometry, validation set (AID 2674;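 active = inhibition above 50%, about 3 SD of the validation set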;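 note: antibody binding induced by the VLA-4 ligand LDV present at three times its Kd; 0% = LDV ligand with antibody and no compound and 100% = antibody without LDV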); conditions: HUTS-21 LIBS mAb binding, at 6.7 µM, stronger effect = higher value, binding induced by LDV ligand
Integrin beta-1 (Homo sapiens) + Integrin alpha-4 (Homo sapiens), sequence (P05556 whole entry, looked up): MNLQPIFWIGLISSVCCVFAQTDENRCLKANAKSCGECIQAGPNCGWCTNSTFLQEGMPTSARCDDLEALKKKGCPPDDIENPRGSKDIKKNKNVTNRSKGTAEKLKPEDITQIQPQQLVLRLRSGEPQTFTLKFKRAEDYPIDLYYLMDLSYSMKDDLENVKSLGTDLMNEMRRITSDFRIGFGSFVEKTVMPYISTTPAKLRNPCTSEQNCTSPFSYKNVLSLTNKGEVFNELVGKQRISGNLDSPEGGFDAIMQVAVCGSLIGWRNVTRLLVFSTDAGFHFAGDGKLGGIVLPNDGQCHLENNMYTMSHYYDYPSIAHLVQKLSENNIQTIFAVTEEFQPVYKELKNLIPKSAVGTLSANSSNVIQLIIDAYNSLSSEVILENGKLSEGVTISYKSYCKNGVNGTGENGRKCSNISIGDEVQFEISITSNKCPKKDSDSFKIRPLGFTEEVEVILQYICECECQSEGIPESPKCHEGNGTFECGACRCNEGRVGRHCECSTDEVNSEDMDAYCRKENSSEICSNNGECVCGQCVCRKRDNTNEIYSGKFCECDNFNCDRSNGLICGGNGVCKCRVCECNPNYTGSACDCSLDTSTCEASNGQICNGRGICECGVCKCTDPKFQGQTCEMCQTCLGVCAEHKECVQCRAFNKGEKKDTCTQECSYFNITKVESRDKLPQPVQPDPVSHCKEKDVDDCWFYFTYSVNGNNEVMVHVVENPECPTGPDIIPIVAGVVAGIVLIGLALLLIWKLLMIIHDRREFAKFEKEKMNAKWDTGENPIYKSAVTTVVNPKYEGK
Integrin beta-1 (Homo sapiens) + Integrin alpha-4 (Homo sapiens), sequence (P13612 whole entry, looked up): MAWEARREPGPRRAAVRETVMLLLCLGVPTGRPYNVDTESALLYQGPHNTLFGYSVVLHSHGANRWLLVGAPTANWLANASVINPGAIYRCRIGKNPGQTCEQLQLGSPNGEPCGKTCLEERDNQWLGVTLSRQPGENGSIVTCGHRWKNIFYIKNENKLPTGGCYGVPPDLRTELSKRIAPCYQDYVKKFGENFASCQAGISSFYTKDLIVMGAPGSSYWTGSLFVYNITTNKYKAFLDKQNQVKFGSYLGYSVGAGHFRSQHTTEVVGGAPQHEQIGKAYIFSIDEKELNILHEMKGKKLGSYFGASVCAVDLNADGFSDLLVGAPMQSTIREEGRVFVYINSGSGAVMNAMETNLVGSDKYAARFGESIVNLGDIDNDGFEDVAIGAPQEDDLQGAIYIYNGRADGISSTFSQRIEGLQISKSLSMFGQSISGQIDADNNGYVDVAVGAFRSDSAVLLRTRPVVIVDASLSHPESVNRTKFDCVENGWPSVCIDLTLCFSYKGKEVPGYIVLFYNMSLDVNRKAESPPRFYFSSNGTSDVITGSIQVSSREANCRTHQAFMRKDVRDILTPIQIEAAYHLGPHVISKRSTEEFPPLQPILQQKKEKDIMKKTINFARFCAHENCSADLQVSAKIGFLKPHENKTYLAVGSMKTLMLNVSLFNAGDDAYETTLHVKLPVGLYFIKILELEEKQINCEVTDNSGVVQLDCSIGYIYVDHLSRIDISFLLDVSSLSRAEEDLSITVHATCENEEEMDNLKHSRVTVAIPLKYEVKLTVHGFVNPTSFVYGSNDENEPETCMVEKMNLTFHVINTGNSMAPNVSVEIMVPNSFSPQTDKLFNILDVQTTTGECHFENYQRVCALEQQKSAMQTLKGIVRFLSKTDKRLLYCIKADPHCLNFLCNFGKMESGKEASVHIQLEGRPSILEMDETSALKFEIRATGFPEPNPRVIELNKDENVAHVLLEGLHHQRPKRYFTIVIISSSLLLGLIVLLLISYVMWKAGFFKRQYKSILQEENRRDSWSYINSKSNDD

[12] = superoxide lowering in aged yeast cells, pilot screen, validation compound set (AID 2706;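 active = superoxide response below 65% of plate, a cut near 3 SD across the whole screen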;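 note: yeast exposed to compound for one week at 30 degrees C before staining; 100% = mean of all compound wells on the same plate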); conditions: S. cerevisiae aging, superoxide DHE fluorescence; at 10 µM; stronger effect = lower value
[13] = biological target: Beta-adrenergic receptor kinase 1 (Homo sapiens) (UniProt P25098); experiment: GRK2 binders displacing RNA aptamer, biochemical, validation, human GRK2, bead flow cytometry (AID 488806); conditions: bead-bound GRK2, FAM-aptamer displacement, at 10 µM, stronger effect = higher value
Beta-adrenergic receptor kinase 1 (Homo sapiens), sequence (P25098 whole entry, looked up): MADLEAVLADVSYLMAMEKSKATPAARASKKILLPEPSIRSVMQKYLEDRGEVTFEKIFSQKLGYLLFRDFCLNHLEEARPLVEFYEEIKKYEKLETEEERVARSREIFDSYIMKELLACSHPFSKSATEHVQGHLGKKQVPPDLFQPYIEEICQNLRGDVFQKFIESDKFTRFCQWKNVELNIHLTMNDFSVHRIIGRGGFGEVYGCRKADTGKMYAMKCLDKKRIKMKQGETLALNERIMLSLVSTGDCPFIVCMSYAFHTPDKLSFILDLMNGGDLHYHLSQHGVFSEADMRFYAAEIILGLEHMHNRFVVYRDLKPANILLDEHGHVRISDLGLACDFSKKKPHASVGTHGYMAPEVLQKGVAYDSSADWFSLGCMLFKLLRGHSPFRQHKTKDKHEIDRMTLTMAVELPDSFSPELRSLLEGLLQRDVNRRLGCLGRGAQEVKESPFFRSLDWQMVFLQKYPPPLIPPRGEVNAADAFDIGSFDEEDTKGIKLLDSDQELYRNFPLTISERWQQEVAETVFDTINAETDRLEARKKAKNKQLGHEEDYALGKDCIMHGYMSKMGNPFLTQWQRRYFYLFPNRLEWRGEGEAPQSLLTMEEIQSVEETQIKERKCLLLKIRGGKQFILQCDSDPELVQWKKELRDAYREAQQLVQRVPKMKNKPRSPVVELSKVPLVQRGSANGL

[14] = biological target: Beta-2 adrenergic receptor (Homo sapiens) (UniProt P07550); experiment: beta2AR agonists driving receptor internalization, pilot screen, cell-based, FAP fluorogen, flow cytometry, validation set (AID 504459;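 active = percent response above 42, roughly 3 SD of non-fluorescent test compounds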;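 note: agonist-driven loss of surface beta2AR via internalization measured by FAP dye flow cytometry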); conditions: Am2.2-beta2AR cells, FAP surface receptor flow cytometry; at 10 µM; stronger effect = higher value
Beta-2 adrenergic receptor (Homo sapiens), sequence (P07550 whole entry, looked up): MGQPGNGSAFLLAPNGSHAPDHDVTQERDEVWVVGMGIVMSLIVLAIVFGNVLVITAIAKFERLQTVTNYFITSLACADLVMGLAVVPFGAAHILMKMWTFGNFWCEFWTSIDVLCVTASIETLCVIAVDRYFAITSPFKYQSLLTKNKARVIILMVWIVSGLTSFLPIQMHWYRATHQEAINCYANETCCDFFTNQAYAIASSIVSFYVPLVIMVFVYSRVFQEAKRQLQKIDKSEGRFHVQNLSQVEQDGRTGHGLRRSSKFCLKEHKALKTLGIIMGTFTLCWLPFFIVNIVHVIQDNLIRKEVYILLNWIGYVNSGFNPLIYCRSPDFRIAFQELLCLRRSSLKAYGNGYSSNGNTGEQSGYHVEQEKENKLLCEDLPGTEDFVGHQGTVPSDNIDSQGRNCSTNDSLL

[15] = biological target: AP-2 complex subunit beta (Homo sapiens) (UniProt P63010); experiment: inhibitors of arrestin peptide binding to AP2, pilot screen, biochemical, validation set, GST-AP2 beads, flow cytometry (AID 504541;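 active = inhibition above 54%, about 3 SD of non-fluorescent compounds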;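 note: AP2 carries R879A mutation and is captured from E. coli lysate; bead-bound FITC arrestin peptide fluorescence measuring arrestin peptide binding to AP2; 0% = DMSO wells and 100% = excess unlabeled arrestin peptide control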); conditions: FITC arrestin peptide, at 10 µM, stronger effect = higher value, AP2 beta2 appendage fragment, R879A mutant
AP-2 complex subunit beta (Homo sapiens), sequence (P63010 whole entry, looked up, the tested form may be a part, one chain of several): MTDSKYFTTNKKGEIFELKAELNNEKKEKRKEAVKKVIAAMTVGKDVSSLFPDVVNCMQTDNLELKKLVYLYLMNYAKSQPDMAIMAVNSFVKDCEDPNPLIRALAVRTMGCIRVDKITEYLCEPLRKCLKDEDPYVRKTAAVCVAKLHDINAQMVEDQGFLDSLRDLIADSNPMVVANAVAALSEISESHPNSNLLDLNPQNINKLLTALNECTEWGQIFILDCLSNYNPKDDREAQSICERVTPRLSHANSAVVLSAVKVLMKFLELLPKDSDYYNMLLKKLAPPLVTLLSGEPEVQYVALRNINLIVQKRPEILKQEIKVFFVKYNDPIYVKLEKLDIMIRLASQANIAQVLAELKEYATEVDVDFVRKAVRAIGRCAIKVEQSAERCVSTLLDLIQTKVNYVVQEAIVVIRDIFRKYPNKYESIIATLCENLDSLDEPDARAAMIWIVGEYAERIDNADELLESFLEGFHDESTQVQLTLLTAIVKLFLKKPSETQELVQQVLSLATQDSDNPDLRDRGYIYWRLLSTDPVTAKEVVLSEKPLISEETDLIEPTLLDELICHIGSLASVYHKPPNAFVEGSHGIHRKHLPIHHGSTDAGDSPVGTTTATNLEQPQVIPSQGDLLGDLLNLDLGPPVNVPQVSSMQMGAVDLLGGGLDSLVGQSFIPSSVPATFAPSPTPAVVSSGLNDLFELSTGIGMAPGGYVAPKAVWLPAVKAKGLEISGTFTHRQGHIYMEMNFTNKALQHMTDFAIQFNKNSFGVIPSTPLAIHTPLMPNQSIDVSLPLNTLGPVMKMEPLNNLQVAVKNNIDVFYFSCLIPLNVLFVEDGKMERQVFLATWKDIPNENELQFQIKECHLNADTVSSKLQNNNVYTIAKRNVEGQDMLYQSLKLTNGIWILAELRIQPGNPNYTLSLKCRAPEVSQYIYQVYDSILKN

[16] = yeast V-ATPase proton transport modulators, S. cerevisiae, pHLuorin, HTS validation (AID 504600; in the data active = response above about 15%;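 note: plate controls were DMSO for no effect and reference compound for full effect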); conditions: S. cerevisiae pHLuorin cytosolic pH, at 10 µM, stronger effect = higher value
[17] = system: anti-desmoglein-3 scFv antibody binding to human DSG3; experiment: inhibitors of anti-DSG3 scFv binding to DSG3, pilot screen, biochemical, validation compound set, bead-based, flow cytometry (AID 588368;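 active = binding below the plate cutoff, the plate median minus 3 SD, with a reading above zero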;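 note: signal is the median channel fluorescence of bead-bound GFP antibody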); conditions: Protein G beads, DSG3-Fc, scFv-GFP binding, at 10 µM, stronger effect = lower value
[18] = inhibitors of fungal efflux pumps CDR1, CDR2, MDR1, pilot screen, validation compound set, multiplex, phenotypic (AID 588506;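 active = efflux inhibition above 0.42, the validation set average plus 4 SD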;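 note: Nile Red retained in cells so higher fluorescence means more efflux inhibition; 0 = negative control wells and 1 = enniatin B 25 µM full block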); conditions: S. cerevisiae pump-expressing triplex, Nile Red efflux flow cytometry; at 10 µM; stronger effect = higher value; the pumps come from Candida albicans
[19] = biological target: ATP-binding cassette sub-family B member 6 (Homo sapiens) (UniProt Q9NP58); experiment: ABCB6 transporter inhibitors, pilot screen, K562-ABCB6 cells, flow cytometry, validation set (AID 588550;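 active = inhibition above the screen-wide mean plus 3 SD, about 51%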;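 note: 0% = DMSO wells and 100% = benzethonium chloride 70 µM positive control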); conditions: K562-ABCB6 porphyrin accumulation, 1 h, at 10 µM, stronger effect = higher value
ATP-binding cassette sub-family B member 6 (Homo sapiens), sequence (Q9NP58 whole entry, looked up): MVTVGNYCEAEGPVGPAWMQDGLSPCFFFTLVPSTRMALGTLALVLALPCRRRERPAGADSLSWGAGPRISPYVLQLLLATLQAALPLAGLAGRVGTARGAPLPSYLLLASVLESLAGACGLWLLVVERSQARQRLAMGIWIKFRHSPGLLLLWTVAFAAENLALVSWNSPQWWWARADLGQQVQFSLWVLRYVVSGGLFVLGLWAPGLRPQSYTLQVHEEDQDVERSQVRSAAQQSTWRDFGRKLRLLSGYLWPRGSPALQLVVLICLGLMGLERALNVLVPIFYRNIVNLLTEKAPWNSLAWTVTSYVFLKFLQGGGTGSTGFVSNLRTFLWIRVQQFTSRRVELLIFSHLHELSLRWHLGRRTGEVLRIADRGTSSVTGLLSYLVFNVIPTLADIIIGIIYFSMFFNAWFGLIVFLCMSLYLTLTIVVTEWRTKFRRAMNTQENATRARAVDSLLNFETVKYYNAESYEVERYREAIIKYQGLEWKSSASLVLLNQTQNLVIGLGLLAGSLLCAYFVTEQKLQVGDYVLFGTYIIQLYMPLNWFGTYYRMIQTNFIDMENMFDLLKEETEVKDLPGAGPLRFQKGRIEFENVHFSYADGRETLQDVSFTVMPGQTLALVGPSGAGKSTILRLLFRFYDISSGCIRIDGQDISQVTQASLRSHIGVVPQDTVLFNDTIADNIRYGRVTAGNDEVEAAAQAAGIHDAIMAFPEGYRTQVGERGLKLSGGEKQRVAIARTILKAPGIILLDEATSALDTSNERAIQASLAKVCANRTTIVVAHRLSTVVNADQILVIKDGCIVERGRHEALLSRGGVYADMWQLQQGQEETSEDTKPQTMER

[20] = promoters of myeloid differentiation in arrested cells, primary screen, cell-based, GFP/MAC1 double positive, flow cytometry, validation set (AID 588685;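 active = differentiation response of at least 50%, scaled between solvent and reference control, from cells with both markers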;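 note: compound exposure lasts four days before antibody staining and flow analysis; 0% = DMSO wells and 100% = 5 µM fulvestrant positive control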); conditions: ER-HoxA9 marrow cells, stronger effect = higher value, normalized: vehicle 0, fulvestrant 100
[21] = measured here: daughter cell gate
[22] = measured here: mother cell gate
[23] = measured here: daughter cell gate response
[24] = measured here: mother cell gate response

CN(C)CCCN1c2ccccc2Sc2ccc(Cl)cc21
97.2%: GFP response relative to DMSO [7, 24]
148% (active) and 129% (inactive): GFP response vs DMSO [2]
inactive: percent response of DMSO control [3] 88.6% and 116% | GFP response vs DMSO [4] 83.1% and 94.1% | GFP response, % of DMSO [5] 91.5% and 115% | GFP response vs DMSO [6] 101% | GFP response relative to DMSO [7] 95% | GFP response vs DMSO [8] 100% | GFP response, % of DMSO [9] 106% | vesicle binding response [10] 163% and 432% | inhibition [11] 7.43% and 1.61% | superoxide response (% of plate) [12] 98.3% and 93.3% | aptamer binding inhibition [13] -6% and -20% | response [14] 17.4% and 15.9% | inhibition [15] -3.39% and -5.93% | response [16] 10.8% and 0.91% | binding (% of control) [17] 107% and 114% | inhibition [19] 10% and 13% | differentiation response [20] -7.37% and 5.73%
84.9% (active) and 109% (inactive): percent of DMSO control GFP [1]
64.9% and 70.6%: double positive events [10]
100%: GFP response relative to DMSO [7, 23]
103%: GFP response, % of DMSO [9, 21]
107%: GFP response, % of DMSO [9, 22]
102%: GFP response vs DMSO [6, 22]
-0.17 (inactive) and 0.55 (active): efflux inhibition (fraction of control) [18]
101%: GFP response vs DMSO [6, 21]

c1ccc2c(c1)CCOC2CNCCCN1CCCCC1 (configuration not stated)
105%: GFP response, % of DMSO [9, 21]
52.2%: double positive events [10]
97.2%: GFP response relative to DMSO [7, 23]
101%: GFP response vs DMSO [6, 21]
113%: GFP response, % of DMSO [9, 22]
102%: GFP response vs DMSO [6, 22]
94.2%: GFP response relative to DMSO [7, 24]
active: GFP response vs DMSO [2] 142% | percent response of DMSO control [3] 126%
inactive: percent of DMSO control GFP [1] 92% | GFP response vs DMSO [4] 98% | GFP response, % of DMSO [5] 113% | GFP response vs DMSO [6] 101% | GFP response relative to DMSO [7] 92.6% | GFP response vs DMSO [8] 100% | GFP response, % of DMSO [9] 108% | vesicle binding response [10] 279% | inhibition [11] 14.2% | superoxide response (% of plate) [12] 110% | aptamer binding inhibition [13] -3% | response [14] 0.72% | inhibition [15] -5.37% | response [16] -6.48% | binding (% of control) [17] 105% | efflux inhibition (fraction of control) [18] 0.01 | inhibition [19] -2% | differentiation response [20] -3.28%

NS(=O)(=O)c1cc2c(cc1C(F)(F)F)NC(Cc1ccccc1)NS2(=O)=O (configuration not stated)
64.3%: double positive events [10]
96.5%: GFP response relative to DMSO [7, 23]
inactive: percent of DMSO control GFP [1] 89.8% | percent response of DMSO control [3] 106% | GFP response vs DMSO [4] 82.5% | GFP response, % of DMSO [5] 90.8% | GFP response vs DMSO [6] 95% | GFP response relative to DMSO [7] 97.7% | GFP response vs DMSO [8] 97.5% | GFP response, % of DMSO [9] 102% | vesicle binding response [10] 176% | inhibition [11] 7.43% | superoxide response (% of plate) [12] 85% | aptamer binding inhibition [13] 7% | response [14] 1.02% | inhibition [15] 21.3% | response [16] -2.03% | binding (% of control) [17] 97.4% | efflux inhibition (fraction of control) [18] 0.05 | inhibition [19] 6% | differentiation response [20] -0.82%
104%: GFP response, % of DMSO [9, 21] | GFP response, % of DMSO [9, 22]
97.5%: GFP response relative to DMSO [7, 24]
97.1%: GFP response vs DMSO [6, 22]
active: GFP response vs DMSO [2] 140%
96%: GFP response vs DMSO [6, 21]

C#C[C@]1(O)CC[C@H]2[C@@H]3CCC4=CC(=O)CC[C@@H]4[C@H]3CC[C@@]21CC
103%: GFP response relative to DMSO [7, 24]
62.5%: double positive events [10]
99.7%: GFP response, % of DMSO [9, 21]
inactive: percent of DMSO control GFP [1] 96.3% | GFP response vs DMSO [2] 96.6% | percent response of DMSO control [3] 97.7% | GFP response vs DMSO [4] 107% | GFP response, % of DMSO [5] 103% | GFP response vs DMSO [6] 101% | GFP response relative to DMSO [7] 101% | GFP response vs DMSO [8] 95.7% | GFP response, % of DMSO [9] 102% | vesicle binding response [10] 142% | inhibition [11] 15.1% | superoxide response (% of plate) [12] 92.6% | aptamer binding inhibition [13] 8% | response [14] -17.9% | inhibition [15] -1.43% | response [16] 1.52% | binding (% of control) [17] 98% | efflux inhibition (fraction of control) [18] -0.04 | inhibition [19] 7% | differentiation response [20] 2.89%
102%: GFP response relative to DMSO [7, 23] | GFP response, % of DMSO [9, 22]
98.7%: GFP response vs DMSO [6, 21]
101%: GFP response vs DMSO [6, 22]

CCCCN(CCCC)CCCOC(=O)c1ccc(N)cc1
inactive: percent of DMSO control GFP [1] 92% | percent response of DMSO control [3] 115% | GFP response vs DMSO [4] 82% | GFP response, % of DMSO [5] 81.7% | GFP response vs DMSO [6] 97.6% | GFP response relative to DMSO [7] 94.1% | GFP response vs DMSO [8] 98.3% | GFP response, % of DMSO [9] 99.7% | vesicle binding response [10] 181% | inhibition [11] 0.64% | superoxide response (% of plate) [12] 92.8% | aptamer binding inhibition [13] 0% | response [14] -0.26% | inhibition [15] 6.38% | response [16] -2.47% | binding (% of control) [17] 104% | efflux inhibition (fraction of control) [18] 0.05 | inhibition [19] 9% | differentiation response [20] 1.64%
97.4%: GFP response vs DMSO [6, 21]
94%: GFP response relative to DMSO [7, 24]
64.8%: double positive events [10]
101%: GFP response, % of DMSO [9, 21]
98%: GFP response vs DMSO [6, 22]
active: GFP response vs DMSO [2] 150%
99.7%: GFP response, % of DMSO [9, 22]
97.6%: GFP response relative to DMSO [7, 23]

CCOc1cc(C=O)ccc1OCCSc1ccc(C)cc1
87.7%: GFP response vs DMSO [6, 21]
96.4%: GFP response vs DMSO [6, 22]
60.1%: double positive events [10]
122%: GFP response relative to DMSO [7, 23]
93.3%: GFP response, % of DMSO [9, 22]
inactive: percent of DMSO control GFP [1] 94.6% | GFP response vs DMSO [2] 103% | percent response of DMSO control [3] 77.8% | GFP response, % of DMSO [5] 101% | GFP response vs DMSO [6] 92.9% | GFP response relative to DMSO [7] 131% | GFP response vs DMSO [8] 116% | GFP response, % of DMSO [9] 93.5% | vesicle binding response [10] 185% | inhibition [11] 9.13% | superoxide response (% of plate) [12] 108% | aptamer binding inhibition [13] 4% | response [14] 5.33% | inhibition [15] -9.69% | response [16] 5.17% | binding (% of control) [17] 98.9% | efflux inhibition (fraction of control) [18] 0.08 | inhibition [19] 5% | differentiation response [20] -16.8%
active: GFP response vs DMSO [4] 168%
137%: GFP response relative to DMSO [7, 24]
92.7%: GFP response, % of DMSO [9, 21]
